Results taken from PubChem BioAssay (NCI).
Compounds without any hit were thinned out: in the full panel of roughly 79,000, 15% have a hit. Calls of active or inactive are those of the source. No stated cut-off is given here; in the data, active means growth inhibition above about 70%; inactive means the rest.

Experiment: NCI Yeast Anticancer Drug Screen. Data for the rad50 strain (AID 155);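 further: 0% = growth of vehicle-only cultures of the same strain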
Settings: S. cerevisiae rad50 strain growth inhibition, hits give high values
Experimental: Growth inhibition of yeast strains with defined genetic alterations is measured as a screen for potential anti-cancer activity. Selected strains with alterations in DNA damage repair or cell cycle control were exposed to compounds and growth inhibition was measured relative to vehicle treated controls. The strain used in this assay is rad50

[1] = at 5.0 µM (retest, dose inferred, filed as 0.5)
[2] = at 50.0 µM (retest, dose inferred, filed as 5.0)

Measured: growth inhibition

O=C(O)NCC1CCCCC1 (tested in a mixture with another compound)
inactive: at 1.2 µM 2% | at 3.7 µM -3% | [1] 1% | at 11.0 µM -6% | at 33.0 µM 7% | [2] 38% | at 50.0 µM -12.8%
active: at 100.0 µM 83%

CN(C)/N=N/c1nc[nH]c1C(N)=O
active: at 100.0 µM 97%
inactive: at 1.2 µM -2% | at 3.7 µM 0% | at 11.0 µM 7% | at 33.0 µM 20%

CCCCCCCCCC/C=C\CC(=O)O
active: [2] 81% | at 100.0 µM 99%
inactive: at 1.2 µM 0% | at 3.7 µM -1% | [1] -1% | at 11.0 µM 17% | at 33.0 µM 18% | at 50.0 µM -10.8%

BrC/C=C/C[P+](c1ccccc1)(c1ccccc1)c1ccccc1
inactive: at 1.2 µM 7% | at 3.7 µM 13%
active: [1] 79% | at 11.0 µM 93% | at 33.0 µM 98% | [2] 79% | at 50.0 µM 90% | at 100.0 µM 98%

O=C(N/N=C/c1ccc2c(c1)CCC2)c1ccccc1[N+](=O)[O-]
active: [2] 98% | at 50.0 µM 88.4% | at 100.0 µM 94%
inactive: at 1.2 µM 5% | at 3.7 µM 26% | [1] 62% | at 11.0 µM 35% | at 33.0 µM 18%

O=Cc1ccccc1B(O)O
active: at 3.7 µM 79% | at 11.0 µM 96% | at 33.0 µM 99% | [2] 95% | at 50.0 µM 98.8% | at 100.0 µM 99%
inactive: at 1.2 µM 31% | [1] 48%
